Results as given in the supplement of paper PMC10849652.
About 8,800 targets were measured; listed, in parts, are those with a hit and a random draw of the rest. About 0.5% of all pairs of compound and target were hits. Values without a mark were called inactive.

Tests used:
Test in all cases: log2 fold change, soluble protein after heating vs DMSO (PISA); higher = thermal stabilisation; K562 lysate, 10 uM; active = over 0.2 and 3.5 SD of the protein, either way, in both replicates (recomputed)
[1] = compound: CN1CC[C@H](c2c(O)cc(O)c3c(=O)cc(-c4ccccc4Cl)oc23)[C@H](O)C1 [alvocidib]
Method in brief: (§1)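 The values are log-two fold changes in thermal stability compared with solvent controls and come from duplicates. They were obtained by TMTpro 16plex LC-MS/MS, with channel sums equalised, on the supernatant after 21,000xg for 90 min. That supernatant came from crude K562 extract at 1 mg/mL protein treated with 10 μM compound for 30 min, heated for 3 min across 48°C-58°C, pooled and brought to 0.5% NP-40 at 4°C.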

[2] = compound: CN1CCc2c(c3ccccc3n2Cc2ccc(C(=O)NO)cc2)C1 [Tubastatin A]
Method in brief: as §1

[3] = compound: CNC(=O)C1=CC=CC=C1NC2=NC(=NC=C2Cl)NC3=C(C=C(C=C3)N4CCOCC4)OC
Method in brief: as §1

[4] = compound: CNC(=O)c1ccc(Nc2ncc(C(F)(F)F)c(NCc3nccnc3N(C)S(C)(=O)=O)n2)cc1 [defactinib]
Method in brief: as §1

[5] = compound: CNc1nc(-c2ccc3c(N)n[nH]c3c2)cc(N2C[C@@H](C(=O)NC3CCCCC3)CC[C@H]2C)n1
Method in brief: as §1

[6] = compound: COC(=O)N[C@@H](C)CNc1nccc(-c2cn(C(C)C)nc2-c2cc(Cl)cc(NS(C)(=O)=O)c2F)n1 [encorafenib]
Method in brief: as §1

[7] = compound: COC(=O)[C@H](CCSC)NC(=O)C1=C(C=C(C=C1)NC[C@H](CS)N)C2=CC=CC=C2
Method in brief: as §1

[8] = compound: COc1cc(Nc2ncc3c(n2)-c2ccc(Cl)cc2C(c2c(F)cccc2OC)=NC3)ccc1C(=O)O [alisertib]
Method in brief: as §1

[9] = compound: COc1cc2nc(-c3cc(F)ccc3O)nc(N[C@@H]3CNC[C@H]3C(C)(C)O)c2cc1OC
Method in brief: as §1

[10] = compound: COc1cc2ncnc(Nc3ccc(F)c(Cl)c3)c2cc1OCCCN1CCOCC1 [gefitinib]
Method in brief: as §1

Sequence of UniProt Q16850 (Q16850 whole entry, looked up): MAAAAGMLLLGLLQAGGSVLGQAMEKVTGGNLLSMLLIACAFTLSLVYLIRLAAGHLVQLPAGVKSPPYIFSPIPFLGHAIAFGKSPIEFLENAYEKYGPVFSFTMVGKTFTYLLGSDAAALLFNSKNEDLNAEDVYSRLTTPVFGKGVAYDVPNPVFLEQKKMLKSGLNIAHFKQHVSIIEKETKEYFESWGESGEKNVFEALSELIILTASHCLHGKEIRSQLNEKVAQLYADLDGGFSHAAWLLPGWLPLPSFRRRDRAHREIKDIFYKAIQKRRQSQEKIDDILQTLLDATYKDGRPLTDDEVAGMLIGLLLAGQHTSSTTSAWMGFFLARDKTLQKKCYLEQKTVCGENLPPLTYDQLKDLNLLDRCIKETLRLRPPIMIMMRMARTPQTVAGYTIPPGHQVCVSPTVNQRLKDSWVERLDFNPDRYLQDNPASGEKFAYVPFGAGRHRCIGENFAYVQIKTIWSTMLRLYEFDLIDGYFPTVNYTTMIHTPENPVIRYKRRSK
Sequence of UniProt Q8IWF6 (Q8IWF6 whole entry, looked up): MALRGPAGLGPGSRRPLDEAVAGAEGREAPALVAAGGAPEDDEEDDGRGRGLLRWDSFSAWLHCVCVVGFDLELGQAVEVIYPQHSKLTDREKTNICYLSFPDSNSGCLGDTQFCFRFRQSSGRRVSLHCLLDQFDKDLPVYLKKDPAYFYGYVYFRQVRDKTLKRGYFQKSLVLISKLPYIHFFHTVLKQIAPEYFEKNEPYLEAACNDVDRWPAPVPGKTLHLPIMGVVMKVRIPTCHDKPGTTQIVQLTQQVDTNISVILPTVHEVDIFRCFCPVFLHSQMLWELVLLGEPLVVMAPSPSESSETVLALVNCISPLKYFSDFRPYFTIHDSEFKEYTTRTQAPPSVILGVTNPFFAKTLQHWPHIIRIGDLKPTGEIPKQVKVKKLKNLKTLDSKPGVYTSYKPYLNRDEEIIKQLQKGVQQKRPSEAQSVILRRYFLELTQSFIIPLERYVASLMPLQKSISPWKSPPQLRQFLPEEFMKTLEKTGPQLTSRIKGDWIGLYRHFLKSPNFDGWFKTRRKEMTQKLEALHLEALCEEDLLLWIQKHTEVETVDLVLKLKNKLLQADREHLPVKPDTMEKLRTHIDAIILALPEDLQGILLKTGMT
Sequence of UniProt P17661 (P17661 whole entry, looked up): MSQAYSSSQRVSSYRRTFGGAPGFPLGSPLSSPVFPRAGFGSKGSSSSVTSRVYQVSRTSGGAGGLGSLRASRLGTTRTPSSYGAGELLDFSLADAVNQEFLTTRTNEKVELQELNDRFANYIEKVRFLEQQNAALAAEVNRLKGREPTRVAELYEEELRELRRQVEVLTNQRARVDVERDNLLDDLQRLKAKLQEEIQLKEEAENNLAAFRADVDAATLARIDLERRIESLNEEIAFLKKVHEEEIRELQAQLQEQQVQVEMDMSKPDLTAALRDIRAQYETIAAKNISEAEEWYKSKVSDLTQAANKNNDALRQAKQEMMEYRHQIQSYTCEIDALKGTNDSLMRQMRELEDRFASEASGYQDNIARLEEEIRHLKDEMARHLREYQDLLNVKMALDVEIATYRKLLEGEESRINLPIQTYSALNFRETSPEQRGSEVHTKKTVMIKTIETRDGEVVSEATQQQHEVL
Sequence of UniProt O95628 (O95628 whole entry, looked up): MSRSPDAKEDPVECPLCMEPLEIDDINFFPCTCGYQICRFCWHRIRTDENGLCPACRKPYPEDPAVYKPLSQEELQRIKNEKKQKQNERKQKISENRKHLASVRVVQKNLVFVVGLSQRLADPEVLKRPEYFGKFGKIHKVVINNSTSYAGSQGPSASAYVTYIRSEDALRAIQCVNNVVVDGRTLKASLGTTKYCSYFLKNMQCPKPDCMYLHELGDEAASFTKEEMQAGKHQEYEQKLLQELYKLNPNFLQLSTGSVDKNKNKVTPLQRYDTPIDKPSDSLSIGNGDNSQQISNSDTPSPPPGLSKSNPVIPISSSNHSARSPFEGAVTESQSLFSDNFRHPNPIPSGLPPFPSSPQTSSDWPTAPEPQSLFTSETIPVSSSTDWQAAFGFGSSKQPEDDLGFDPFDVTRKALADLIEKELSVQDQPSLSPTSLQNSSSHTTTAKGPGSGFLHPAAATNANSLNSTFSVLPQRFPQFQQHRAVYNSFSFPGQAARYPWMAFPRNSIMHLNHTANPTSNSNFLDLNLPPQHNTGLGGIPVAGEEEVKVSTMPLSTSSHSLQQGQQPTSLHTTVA
Sequence of UniProt Q96BY6 (Q96BY6 whole entry, looked up): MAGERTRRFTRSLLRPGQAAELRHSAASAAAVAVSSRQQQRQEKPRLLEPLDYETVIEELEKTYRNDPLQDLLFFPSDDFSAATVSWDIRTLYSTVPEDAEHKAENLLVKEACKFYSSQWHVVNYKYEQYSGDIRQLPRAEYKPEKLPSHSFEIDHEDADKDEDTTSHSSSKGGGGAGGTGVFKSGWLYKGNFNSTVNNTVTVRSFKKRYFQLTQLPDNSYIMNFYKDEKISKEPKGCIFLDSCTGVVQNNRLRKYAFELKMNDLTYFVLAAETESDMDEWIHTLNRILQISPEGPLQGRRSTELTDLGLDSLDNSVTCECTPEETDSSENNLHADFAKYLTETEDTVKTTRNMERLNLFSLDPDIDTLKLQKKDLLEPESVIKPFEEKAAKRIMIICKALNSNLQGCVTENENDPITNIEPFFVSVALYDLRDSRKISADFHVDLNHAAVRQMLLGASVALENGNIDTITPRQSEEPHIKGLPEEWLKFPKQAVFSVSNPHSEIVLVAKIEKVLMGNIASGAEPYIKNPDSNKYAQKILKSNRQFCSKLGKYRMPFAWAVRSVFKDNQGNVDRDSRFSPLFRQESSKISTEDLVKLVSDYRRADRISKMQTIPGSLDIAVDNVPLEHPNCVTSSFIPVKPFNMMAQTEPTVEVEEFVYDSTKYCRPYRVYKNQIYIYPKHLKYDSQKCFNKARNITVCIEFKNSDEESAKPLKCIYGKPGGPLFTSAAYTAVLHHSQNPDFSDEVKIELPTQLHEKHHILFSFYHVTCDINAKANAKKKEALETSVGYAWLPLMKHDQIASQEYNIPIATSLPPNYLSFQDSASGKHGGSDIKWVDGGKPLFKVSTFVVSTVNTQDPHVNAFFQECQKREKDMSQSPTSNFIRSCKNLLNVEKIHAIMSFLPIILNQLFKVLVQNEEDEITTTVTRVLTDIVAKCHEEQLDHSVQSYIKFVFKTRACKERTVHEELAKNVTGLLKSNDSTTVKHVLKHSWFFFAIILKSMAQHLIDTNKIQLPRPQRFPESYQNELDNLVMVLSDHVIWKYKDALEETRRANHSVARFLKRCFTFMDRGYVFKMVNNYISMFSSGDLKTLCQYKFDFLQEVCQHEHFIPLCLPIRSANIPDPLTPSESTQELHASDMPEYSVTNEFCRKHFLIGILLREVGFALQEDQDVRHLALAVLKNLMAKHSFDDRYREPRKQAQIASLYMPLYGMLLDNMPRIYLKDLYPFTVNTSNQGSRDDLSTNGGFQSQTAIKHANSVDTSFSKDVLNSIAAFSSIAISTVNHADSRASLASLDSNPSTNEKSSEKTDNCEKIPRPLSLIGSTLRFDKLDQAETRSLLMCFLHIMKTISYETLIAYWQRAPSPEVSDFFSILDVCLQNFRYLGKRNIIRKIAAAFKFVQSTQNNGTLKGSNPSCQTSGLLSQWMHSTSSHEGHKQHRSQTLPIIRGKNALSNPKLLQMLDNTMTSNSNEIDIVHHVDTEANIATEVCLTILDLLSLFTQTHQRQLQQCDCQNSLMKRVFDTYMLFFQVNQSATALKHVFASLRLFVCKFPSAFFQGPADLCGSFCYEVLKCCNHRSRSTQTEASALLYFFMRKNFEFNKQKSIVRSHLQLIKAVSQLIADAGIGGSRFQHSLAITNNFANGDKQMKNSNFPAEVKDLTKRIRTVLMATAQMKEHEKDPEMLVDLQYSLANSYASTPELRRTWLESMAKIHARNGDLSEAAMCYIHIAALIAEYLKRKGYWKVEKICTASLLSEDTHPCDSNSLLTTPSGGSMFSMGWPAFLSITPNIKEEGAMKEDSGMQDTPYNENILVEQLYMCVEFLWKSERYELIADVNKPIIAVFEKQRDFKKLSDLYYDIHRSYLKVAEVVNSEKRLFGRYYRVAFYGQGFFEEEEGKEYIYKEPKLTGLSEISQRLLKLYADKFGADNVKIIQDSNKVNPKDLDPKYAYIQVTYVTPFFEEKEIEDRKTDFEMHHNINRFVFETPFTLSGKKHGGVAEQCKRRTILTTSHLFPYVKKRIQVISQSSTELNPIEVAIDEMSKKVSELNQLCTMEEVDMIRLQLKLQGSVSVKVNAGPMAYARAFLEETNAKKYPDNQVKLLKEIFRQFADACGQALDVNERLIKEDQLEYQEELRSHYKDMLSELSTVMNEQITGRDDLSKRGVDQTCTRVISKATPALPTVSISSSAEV
Sequence of UniProt P24311 (P24311 whole entry, looked up): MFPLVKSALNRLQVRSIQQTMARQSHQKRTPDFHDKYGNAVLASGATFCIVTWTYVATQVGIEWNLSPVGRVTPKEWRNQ
Sequence of UniProt Q07973 (Q07973 whole entry, looked up): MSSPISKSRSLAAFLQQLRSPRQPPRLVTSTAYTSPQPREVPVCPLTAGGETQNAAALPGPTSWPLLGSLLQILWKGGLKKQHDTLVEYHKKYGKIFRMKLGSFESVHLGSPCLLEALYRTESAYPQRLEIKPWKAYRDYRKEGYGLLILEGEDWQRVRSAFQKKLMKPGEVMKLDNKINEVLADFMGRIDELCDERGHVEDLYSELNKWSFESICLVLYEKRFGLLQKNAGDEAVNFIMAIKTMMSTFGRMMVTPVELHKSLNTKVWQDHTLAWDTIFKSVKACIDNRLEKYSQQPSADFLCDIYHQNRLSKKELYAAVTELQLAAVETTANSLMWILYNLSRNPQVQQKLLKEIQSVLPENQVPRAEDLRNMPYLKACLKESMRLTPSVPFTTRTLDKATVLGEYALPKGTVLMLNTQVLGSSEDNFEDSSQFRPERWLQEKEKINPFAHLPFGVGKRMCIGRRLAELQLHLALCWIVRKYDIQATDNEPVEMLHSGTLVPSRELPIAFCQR

Target | log2 fold change [1] | log2 fold change [2] | log2 fold change [3] | log2 fold change [4] | log2 fold change [5] | log2 fold change [6] | log2 fold change [7] | log2 fold change [8] | log2 fold change [9] | log2 fold change [10]
COG5 isoform 2 (UniProt Q9UP83) | 0.02 | -0.051 | 0.04 | -0.005 | -0.015 | -0.025 | -0.037 | -0.012 | -0.053 | 0.027
CYP24A1 (UniProt Q07973) | -0.258 | 0.163 | -0.021 | -0.158 | 0.226 | 0.011 | 0.043 | 0.049 | 0.13 | -0.05
CTNND1 isoform 3 (UniProt O60716) | -0.02 | -0.159 | 0.019 | 0.045 | -0.04 | 0.013 | 0.174 | 0.026 | 0.006 | -0.023
DDX20 (UniProt Q9UHI6) | 0.042 | -0.213 | -0.001 | -0.03 | -0.026 | 0.076 | 0.01 | 0.016 | -0.006 | 0.025
CLIC2 (UniProt O15247) | 0.002 | -0.002 | 0.034 | 0.03 | 0.024 | -0.016 | 0.018 | 0.02 | -0.014 | -0.038
COX7B (UniProt P24311) | 0.013 | 0.02 | 0.112 | 0.042 | -0.014 | -0.022 | 0.315 (active) | 0.028 | 0.018 | -0.139
DENND6A (UniProt Q8IWF6) | -0.009 | -0.072 | -0.006 | 0.007 | 0.103 | 0.007 | -0.134 | 0.059 | -0.024 | 0.047
CNOT4 isoform 6 (UniProt O95628) | 0.015 | -0.011 | -0.009 | 0.001 | -0.069 | 0.076 | -0.051 | -0.003 | -0.041 | -0.007
DCUN1D4 isoform 3 (UniProt Q92564) | -0.276 | 0.081 | 0.003 | 0.014 | 0.035 | 0.034 | 0.131 | 0.055 | -0.043 | -0.049
DLGAP5 (UniProt Q15398) | -0.007 | -0.021 | 0.01 | 0.004 | -0.004 | 0.024 | 0 | -0.016 | -0.02 | -0.001
DES (UniProt P17661) | -0.144 | 0.091 | -0.023 | -0.056 | 0.26 | 0 | -0.029 | -0.017 | 0.117 | 0.04
CYP51A1 (UniProt Q16850) | -0.017 | 0.007 | 0.005 | -0.001 | 0.023 | -0.019 | 0.09 | 0.019 | 0.053 | 0
DOCK10 (UniProt Q96BY6) | -0.354 | -0.028 | 0.208 | 0.133 | 0.046 | 0.067 | -0.002 | 0.05 | -0.042 | 0.084
CHUK (UniProt O15111) | 0.029 | -0.203 | 0.077 | 0.089 | -0.039 | -0.021 | 0.121 | 0.018 | 0.052 | -0.06
DNAAF5 (UniProt Q86Y56) | 0.024 | -0.155 | -0.011 | -0.009 | -0.011 | 0.073 | 0.101 | 0.038 | 0.012 | -0.018
